Assay results from the supplement of paper PMC7765376.
In all, about 1,500 compounds were measured (“Excess HSA synergy score (sum over dose matrix of excess over highest single agent)”: median about 43, lowest 2% from about -900 on). For the sample, the lowest values were picked, then their nearest neighbours and some compounds at random.

System: PEO-1
Assay: Excess HSA synergy score (sum over dose matrix of excess over highest single agent) (score (summed % response)); higher = less synergy / more antagonism (negative = synergy)
Conditions: 72 h, read-out: viability/apoptosis luminescence (CellTiter-Glo or Caspase3-Glo / not stated per table)
[1] = matrix design: 6x6, 5-fold dilutions (primary screen)
[2] = matrix design: 10x10, 9-step dilutions (confirmatory)

For `CC(C)(C)c1[nH]cnc1/C=c1\[nH]c(=O)/c(=C/c2ccccc2)[nH]c1=O` [Plinabulin] + CC[C@H](NC(=O)[C@H](C)NC)C(=O)N1C[C@@H](O)C[C@H]1Cc1c(-c2[nH]c3cc(F)ccc3c2C[C@@H]2C[C@H](O)CN2C(=O)[C@H](CC)NC(=O)[C@H](C)NC)[nH]c2cc(F)ccc12 [Birinapant], which “Excess HSA synergy score” value [1] is on record?
The value was -109.

Which “Excess HSA synergy score” value [1] does the source give for `COc1ccnc2[nH]cc(C(=O)C(=O)N3CCN(C(=O)c4ccccc4)C[C@H]3C)c12` + CC[C@H](NC(=O)[C@H](C)NC)C(=O)N1C[C@@H](O)C[C@H]1Cc1c(-c2[nH]c3cc(F)ccc3c2C[C@@H]2C[C@H](O)CN2C(=O)[C@H](CC)NC(=O)[C@H](C)NC)[nH]c2cc(F)ccc12 [Birinapant] here?
The value was 263.

For `Nc1nc2[nH]cc(CCc3ccc(C(=O)N[C@@H](CCC(=O)O)C(=O)O)cc3)c2c(=O)[nH]1` [Pemetrexed disodium] + CC[C@H](NC(=O)[C@H](C)NC)C(=O)N1C[C@@H](O)C[C@H]1Cc1c(-c2[nH]c3cc(F)ccc3c2C[C@@H]2C[C@H](O)CN2C(=O)[C@H](CC)NC(=O)[C@H](C)NC)[nH]c2cc(F)ccc12 [Birinapant], which “Excess HSA synergy score” value [1] is on record?
Its value is -173.

Which “Excess HSA synergy score” value [1] does the source give for `Nc1nc(F)nc2c1ncn2[C@@H]1O[C@H](CO)[C@@H](O)[C@H]1O` [2-Fluoroadenosine] + CC[C@H](NC(=O)[C@H](C)NC)C(=O)N1C[C@@H](O)C[C@H]1Cc1c(-c2[nH]c3cc(F)ccc3c2C[C@@H]2C[C@H](O)CN2C(=O)[C@H](CC)NC(=O)[C@H](C)NC)[nH]c2cc(F)ccc12 [Birinapant] here?
The value was 41.5.

For `O=C(Nc1nnc(-c2ccco2)o1)c1cc(-c2ccccc2)nc2ccccc12` + CC[C@H](NC(=O)[C@H](C)NC)C(=O)N1C[C@@H](O)C[C@H]1Cc1c(-c2[nH]c3cc(F)ccc3c2C[C@@H]2C[C@H](O)CN2C(=O)[C@H](CC)NC(=O)[C@H](C)NC)[nH]c2cc(F)ccc12 [Birinapant], which “Excess HSA synergy score” value [1] is on record?
Its value is 57.7.

`Nc1nc(Cl)nc2c1ncn2[C@@H]1O[C@H](CO)[C@@H](O)[C@@H]1F` [Clofarabine] + CC[C@H](NC(=O)[C@H](C)NC)C(=O)N1C[C@@H](O)C[C@H]1Cc1c(-c2[nH]c3cc(F)ccc3c2C[C@@H]2C[C@H](O)CN2C(=O)[C@H](CC)NC(=O)[C@H](C)NC)[nH]c2cc(F)ccc12 [Birinapant] was tested. Which “Excess HSA synergy score” value [1] did it give?
Its value is -118.

What about the “Excess HSA synergy score” value [2] of the same compound?
Its value is -898.

How did the “Excess HSA synergy score” value [1] turn out when `CSc1cccc(Nc2ncc3cc(-c4c(Cl)cccc4Cl)c(=O)n(C)c3n2)c1` + CC[C@H](NC(=O)[C@H](C)NC)C(=O)N1C[C@@H](O)C[C@H]1Cc1c(-c2[nH]c3cc(F)ccc3c2C[C@@H]2C[C@H](O)CN2C(=O)[C@H](CC)NC(=O)[C@H](C)NC)[nH]c2cc(F)ccc12 [Birinapant] was run?
Its value is -134.

Which “Excess HSA synergy score” value [1] does the source give for `Nc1ncn([C@H]2C[C@H](O)[C@@H](CO)O2)c(=O)n1` [Decitabine] + CC[C@H](NC(=O)[C@H](C)NC)C(=O)N1C[C@@H](O)C[C@H]1Cc1c(-c2[nH]c3cc(F)ccc3c2C[C@@H]2C[C@H](O)CN2C(=O)[C@H](CC)NC(=O)[C@H](C)NC)[nH]c2cc(F)ccc12 [Birinapant] here?
Its value is -104.

Which “Excess HSA synergy score” value [1] does the source give for `Nc1nc(=O)n([C@H]2C[C@H](O)[C@@H](CO)O2)cc1F` + CC[C@H](NC(=O)[C@H](C)NC)C(=O)N1C[C@@H](O)C[C@H]1Cc1c(-c2[nH]c3cc(F)ccc3c2C[C@@H]2C[C@H](O)CN2C(=O)[C@H](CC)NC(=O)[C@H](C)NC)[nH]c2cc(F)ccc12 [Birinapant] here?
Its value is -352.

`Nc1ncnc2c1ncn2[C@@H]1O[C@H](CO)[C@@H](O)[C@H]1O` [Adenosine] + CC[C@H](NC(=O)[C@H](C)NC)C(=O)N1C[C@@H](O)C[C@H]1Cc1c(-c2[nH]c3cc(F)ccc3c2C[C@@H]2C[C@H](O)CN2C(=O)[C@H](CC)NC(=O)[C@H](C)NC)[nH]c2cc(F)ccc12 [Birinapant] was tested. Which “Excess HSA synergy score” value [1] did it give?
The value was 270.

For `Cc1cnc(Nc2ccc(OCCN3CCCC3)cc2)nc1Nc1cccc(S(=O)(=O)NC(C)(C)C)c1` + CC[C@H](NC(=O)[C@H](C)NC)C(=O)N1C[C@@H](O)C[C@H]1Cc1c(-c2[nH]c3cc(F)ccc3c2C[C@@H]2C[C@H](O)CN2C(=O)[C@H](CC)NC(=O)[C@H](C)NC)[nH]c2cc(F)ccc12 [Birinapant], which “Excess HSA synergy score” value [1] is on record?
The value was 70.3.

With `CC1=C(CO)C(=O)O[C@@H]([C@@H](C)[C@H]2CC[C@H]3[C@@H]4C[C@H]5O[C@]56[C@@H](O)C=CC(=O)[C@]6(C)[C@H]4CC[C@]23C)C1` [Withaferin A] + CC[C@H](NC(=O)[C@H](C)NC)C(=O)N1C[C@@H](O)C[C@H]1Cc1c(-c2[nH]c3cc(F)ccc3c2C[C@@H]2C[C@H](O)CN2C(=O)[C@H](CC)NC(=O)[C@H](C)NC)[nH]c2cc(F)ccc12 [Birinapant] as the compound, how does the “Excess HSA synergy score” value [1] read?
Its value is -42.3.

What does the source list for `Nc1nc(Cl)nc2c1ncn2[C@H]1C[C@H](O)[C@@H](CO)O1` [Cladribine] + CC[C@H](NC(=O)[C@H](C)NC)C(=O)N1C[C@@H](O)C[C@H]1Cc1c(-c2[nH]c3cc(F)ccc3c2C[C@@H]2C[C@H](O)CN2C(=O)[C@H](CC)NC(=O)[C@H](C)NC)[nH]c2cc(F)ccc12 [Birinapant]?
Excess HSA synergy score [1]: -229; Excess HSA synergy score [2]: -1080

For `CCc1cnn2c(NCc3ccc[n+]([O-])c3)cc(N3CCCC[C@H]3CCO)nc12` + CC[C@H](NC(=O)[C@H](C)NC)C(=O)N1C[C@@H](O)C[C@H]1Cc1c(-c2[nH]c3cc(F)ccc3c2C[C@@H]2C[C@H](O)CN2C(=O)[C@H](CC)NC(=O)[C@H](C)NC)[nH]c2cc(F)ccc12 [Birinapant], which “Excess HSA synergy score” value [1] is on record?
Its value is 5.95.

And the “Excess HSA synergy score” value [2]?
The value was -374.

Which “Excess HSA synergy score” value [1] does the source give for `C[C@H]1[C@H](C)CC[C@]2(C(=O)O)CC[C@]3(C)C(=CC[C@@H]4[C@@]5(C)C[C@@H](O)[C@H](O)[C@@](C)(CO)[C@@H]5CC[C@]43C)[C@H]12` [Asiatic acid] + CC[C@H](NC(=O)[C@H](C)NC)C(=O)N1C[C@@H](O)C[C@H]1Cc1c(-c2[nH]c3cc(F)ccc3c2C[C@@H]2C[C@H](O)CN2C(=O)[C@H](CC)NC(=O)[C@H](C)NC)[nH]c2cc(F)ccc12 [Birinapant] here?
Its value is 84.9.

Which results are given for `CCN(CC)CCOc1ccc(Nc2ncc3cc(-c4c(Cl)cccc4Cl)c(=O)n(C)c3n2)cc1` + CC[C@H](NC(=O)[C@H](C)NC)C(=O)N1C[C@@H](O)C[C@H]1Cc1c(-c2[nH]c3cc(F)ccc3c2C[C@@H]2C[C@H](O)CN2C(=O)[C@H](CC)NC(=O)[C@H](C)NC)[nH]c2cc(F)ccc12 [Birinapant]?
Excess HSA synergy score [1]: -224; Excess HSA synergy score [2]: -954
